One assay has as its target C19orf48. Kind of assay: pooled miR-30 sensor sort-seq; sequence = guide strand. Particulars: shRNA.
TTGGGTCCCAGCATGAGCCTGG yielded a sensor-assay potency score (higher = more potent) of -0.0945. For CCACTTATCCACCTTCTCCTGG, the sensor-assay potency score (higher = more potent) is -1.46. TAGGCCTGGTCACAATAGGGAA came in with a sensor-assay potency score (higher = more potent) of -1.64.

Regarding ATAGGCCTGGTCACAATAGGGA, the sensor-assay potency score (higher = more potent) was -0.793.

On to TCCTTGTGCACTGGGTTGGGTC, for which the sensor-assay potency score (higher = more potent) is -1.63.

The target in a further assay is C19orf61. The assay is described as above. As to conditions: shRNA.
Sequence TTGACCGCTCTGCTGGAGGTTT came in with a sensor-assay potency score (higher = more potent) of -0.879.

Turning to TTCTCGGTGAGGATCGTGTGTG, the sensor-assay potency score (higher = more potent) is -0.797. TCTGCTGTCTGCAGGAACCTGT yielded a sensor-assay potency score (higher = more potent) of -0.731. In turn, TTCTTCTCGGTGAGGATCGTGT yielded a sensor-assay potency score (higher = more potent) of -0.682. Take TTCTGCATGACGGAAGTGCTTG: the sensor-assay potency score (higher = more potent) was -0.495.

In turn, TTGGGTAATAAAGAAGTCGATG returned a sensor-assay potency score (higher = more potent) of -0.372. Turning to TAAAGAGCTCTCCAGACCCTGC, the sensor-assay potency score (higher = more potent) was -0.972. Same read-out and setting: then TTGGCTGACAACAATGACATGA, with 0.194.

Turning to TCATCCACCAACTTGATGCTGT, the sensor-assay potency score (higher = more potent) was determined as 0.069. Regarding TAAGTTGACCTCAGAGTCCAGG, the sensor-assay potency score (higher = more potent) is -0.418. Consider TTTGCGGTCATTATTGATGAGA, for which the sensor-assay potency score (higher = more potent) is -1.14. Same read-out and setting: then TTGCATTGTAACATGGACAGAG, with 0.588.

The target in the next assay is C1GALT1C1. The assay is described as above. As to conditions: shRNA.
Regarding TTTGGTATTAAATACATCTTTT, the sensor-assay potency score (higher = more potent) was -0.97.

As to TATCTTCTTTGTTAGGAGCTTG, the sensor-assay potency score (higher = more potent) was -0.577. Regarding TTTATCTTCAGATATCTTCCAA, the sensor-assay potency score (higher = more potent) turned out to be 0.63. For TATCTGAACAACAGCCTTCTAC, the sensor-assay potency score (higher = more potent) was -0.664. Still for that read-out and setting: the same measure for TTTTCATTGATTCTACACTTAA: -1.52; for TTTGTTAGGAGCTTGTAGGTGA: 0.841. The sequence TTTTCAATGATAGCAAACGTAG gave a sensor-assay potency score (higher = more potent) of -1.07. As to TTATCTTCAGATATCTTCCAAA, the sensor-assay potency score (higher = more potent) is -0.897. Sequence ATAATGACAACACACGTCCTAT came in with a sensor-assay potency score (higher = more potent) of -0.903. On the same count and under the same terms, the same measure for TTAATTGACTCAAACACTTTAA: -1.19; for TACATCATCACATGCATCTGAT: -0.0617. The sequence TAAGTCTTTTCATTGATTCTAC registered a sensor-assay potency score (higher = more potent) of -0.486.

A further assay concerns the target C1QL1. Described as above. As to conditions: shRNA.
For the sequence TATAACTTTGGTCAGACGGGGC, the sensor-assay potency score (higher = more potent) is -0.517. Same read-out and setting: then TTTGCCTCCATCCAGCTTGATG, with -1.62; and TCCAGGTGCAGGATCACGCTGT, with -0.765; and TGCAGGATCACGCTGTTGCTGG, with -1.19. On the same count and under the same terms, then TTGAGTACCTCGTAACCCTCGT, with -0.551. On the same count and under the same terms, then TAGGTGAAAAAGTAGGTGCCGG, with -0.205; and TTGCACGTAAACTTGCCGCTGG, with 0.439; and TCAAACTTGAGTACCTCGTAAC, with -0.701. Sequence TTTGTTGCTGTTGCCGCCGTGT registered a sensor-assay potency score (higher = more potent) of -0.647. With TAGGGGTCGCACACCATGCGGC, the sensor-assay potency score (higher = more potent) was -0.617. TAGTTGTTGCCTAGGTTGGTGA came in with a sensor-assay potency score (higher = more potent) of -1.01.

The values are drawn from the OligoGym collection.
Note: reference of the scale not given here.
